About 16,000 (7.3%) of roughly 220,000 compounds were called active. A call without a number means that no potency is given here. About 25% were inconclusive and are not listed. The sample as a whole holds a higher share of actives than the screen did. Unmarked numbers belong to inactive results. The call rests on the fitted dose curve; in most records, active means well fitted inhibition curve with a large enough effect (not every such curve was filed as active); inconclusive means small, poorly fitted or top-dose-only effect, or another doubt; inactive means no such curve, though single readings can be large or run the other way.
Potency means the concentration at half of the fitted maximal effect.

The target in the assay is Aldehyde dehydrogenase 1A1 (Homo sapiens) (UniProt P00352). The assay can be described thus: qHTS Assay for Inhibitors of Aldehyde Dehydrogenase 1 (ALDH1A1). The note with it: Purified ALDH1A1, NADH fluorescence, propionaldehyde substrate; series mostly up to 75.3 µM. (In qHTS, concentration-response curves come from the screen itself.)
Aldehyde dehydrogenase 1A1 (Homo sapiens), sequence (P00352 whole entry, looked up): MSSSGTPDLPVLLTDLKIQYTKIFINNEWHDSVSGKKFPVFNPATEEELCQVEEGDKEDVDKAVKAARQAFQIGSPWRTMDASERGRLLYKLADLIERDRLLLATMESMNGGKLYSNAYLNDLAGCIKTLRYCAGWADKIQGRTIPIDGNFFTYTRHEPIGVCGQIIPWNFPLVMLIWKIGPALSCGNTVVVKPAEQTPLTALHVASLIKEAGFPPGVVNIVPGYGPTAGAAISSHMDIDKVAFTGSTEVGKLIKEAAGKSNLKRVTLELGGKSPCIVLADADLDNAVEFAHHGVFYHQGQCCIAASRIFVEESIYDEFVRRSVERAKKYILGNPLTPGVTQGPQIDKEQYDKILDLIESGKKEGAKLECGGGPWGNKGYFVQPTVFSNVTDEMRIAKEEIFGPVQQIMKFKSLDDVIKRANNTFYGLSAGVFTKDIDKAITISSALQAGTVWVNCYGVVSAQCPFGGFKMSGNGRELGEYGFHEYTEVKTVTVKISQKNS
For `CCOC(=O)CC1=CC(=O)Nc2ccccc2N1`, the Potency entry was “inactive”. With `COc1ccc(-c2[nH]ncc2CN(C)Cc2c(C)n[nH]c2C)c(OC)c1`, the Potency entry was “inactive”. Same read-out and setting: then `COCCNc1nc2nonc2nc1N(C)Cc1ccc(C)cc1`, with “inactive”. On to `Cc1cc(C)c(S(=O)(=O)N2CCOCC2)cc1C`, for which the Potency result is “inactive”. The same measure, in the same setting: for `Cc1cccc(OC(=O)c2sc3ncn(C)c(=O)c3c2C)c1` the value was “inactive”; for `CC1CCN(S(=O)(=O)c2ccc3ncn(CC(=O)N(C)C4CCCCC4)c(=O)c3c2)CC1`, “inactive”. Regarding `CCCCC(CC)CNC(=O)CCCCn1c(=O)[nH]c2ccsc2c1=O` (configuration not stated), the Potency entry was “inactive”.

Take `O=C(c1ccc(Cl)cc1)c1ccc(OCC(O)CN2CCCCC2)cc1` (configuration not stated): the Potency result is “inactive”. Same read-out and setting: then `CCOC(=O)c1oc2c(CN3CCN(CCO)CC3)c(O)c(CC)cc2c(=O)c1-c1nc2ccccc2s1`, with 28.2 µM (active); and `Cc1ccc(NC(=O)N2CCC(c3nc4c(nnn4Cc4c(F)cccc4Cl)c(=O)[nH]3)CC2)cc1`, with 15.8 µM (active); and `CC(C)(C)NC(=O)NC(=O)COC(=O)CCC1CCCCC1`, with “inactive”. In the case of `COc1cc(C)c(S(=O)(=O)N2CCOCC2)c(C)c1C`, the Potency entry was “inactive”. Still for that read-out and setting: then `CCOc1ccc(C(=O)Nc2cc(OC)ccc2OC)cc1`, with “inactive”; and `Cc1ccc(OCc2n[nH]c(=S)n2-c2ccc(C)cc2)cc1`, with “inactive”; and `O=C(Nc1cccc2cccnc12)c1cccc(N2C(=O)CCC2=O)c1`, with “inactive”. For the molecule `O=C(NCCN1CCOCC1)Nc1cccc(Cl)c1`, the Potency result is “inactive”. The same measure, in the same setting: then `CC(=O)Nc1cccc([N+](=O)[O-])c1`, with “inactive”; and `Cc1ccc(NC(=O)Nc2ccccc2)c(Br)c1`, with “inactive”; and `CCC(=O)NC(=S)Nc1ccc(NC(=O)c2ccco2)c(Cl)c1`, with 3.55 µM (active).

`CCNC(=O)COC(=O)/C=C/c1c(C)nn(Cc2cccc(OC)c2)c1Cl`: the Potency entry was “inactive”. The same measure, in the same setting: then `COC(=O)c1ccc(COC(=O)c2cnccn2)cc1`, with “inactive”; and `Cc1ccc(NC(=S)N(CCN(C)C)Cc2cccs2)cc1C`, with “inactive”.

As for `N#Cc1cccc(Nc2c3c(nc4ccccc24)CCCC3)c1`, the Potency entry is “inactive”. For the molecule `CCCC(=O)N1CCc2[nH]c3ccccc3c2C1`, the Potency entry was “inactive”. Same read-out and setting: for `CC1=C(C)CC(C(=O)NC(C)CCc2ccccc2)C(C(=O)O)C1` (configuration not stated) the value was “inactive”; for `COc1ccccc1Oc1nc(-c2cccnc2)nc2ccccc12`, 20 µM (active). The same measure, in the same setting: then `O=C(Nc1cccc(C(F)(F)F)c1)c1ccc(N2CCNCC2)c([N+](=O)[O-])c1`, with “inactive”. As to `O=C(Nc1ccc(Cl)cn1)c1ccc2c(c1)OCCO2`, the Potency result is “inactive”.

Consider `O=C(C(=O)N1CCc2ccccc2C1)c1c[nH]c2ccccc12`, for which the Potency result was “inactive”. As to `O=C(O)/C=C\C(=O)Nc1ccc(OCc2ccccc2)cc1`, the Potency was 25.1 µM (active).

`Cc1cccc(NC(=S)Nc2ccc3cn[nH]c3c2)c1`: the Potency is 10 µM (active). `COc1cc(/C=C/C2=CC(C)(C)NC(=S)N2)cc(OC)c1OC`: the Potency is 3.98 µM (active). The same measure, in the same setting: then `CN(C)C=NC(=O)c1cccn1-c1ncc(C(F)(F)F)cc1Cl`, with “inactive”; and `O=C(Nc1ccc(Br)cn1)c1ccc([N+](=O)[O-])o1`, with “inactive”; and `CCN(CC)C(=O)CS(=O)CC(=O)Nc1cc(OCCOC)c(Cl)cc1Cl` (configuration not stated), with “inactive”. Turning to `CCOc1ccc(CN2CCN(Cc3ccon3)CC2CCO)cc1` (configuration not stated), the Potency entry was “inactive”. Consider `COc1ccc2c(c1)C(c1cccs1)=NNC(c1cccnc1)=N2`, for which the Potency result is “inactive”. Turning to `O=C(c1cccs1)C1C(c2ccc(Br)cc2)NC(=S)NC1(O)C(F)(F)F` (configuration not stated), the Potency was 3.16 µM (active). On to `CC(=O)c1ccc(NC(=O)CSC(=S)N2CCCC2)cc1`, for which the Potency entry was “inactive”. In the case of `CC(Sc1nc2c([nH]c3ccccc32)c(=O)n1C)c1ccccc1` (configuration not stated), the Potency entry was “inactive”.

For `CC(C)(C)NC(=O)C(=O)NN=C1CCCCCCC1`, the Potency result is “inactive”. As for `O=C(NCCOCc1ccc(Cl)cc1)c1ncn[nH]1`, the Potency entry was “inactive”. Still for that read-out and setting: then `O=C(CCNS(=O)(=O)c1ccc(Br)s1)NCc1ccccc1Cl`, with “inactive”; and `CC(C)=CCN1CCN(Cc2ccc(Oc3ncccn3)cc2)CC1CCO` (configuration not stated), with “inactive”. With `O=C(Nc1cccc(Cl)c1)OCc1ccccn1`, the Potency result is “inactive”. Regarding `C/C(=N/NC(=O)CCc1ccccc1)c1ccco1`, the Potency result was “inactive”.

Take `O=C(NN1C(=O)C2C3C=CC(C3)C2C1=O)c1ccco1` (configuration not stated): the Potency result was “inactive”. Consider `O=C(c1ccc(S(=O)(=O)N2CCOCC2)cc1)N1CCN(c2ccccc2)CC1`, for which the Potency result was “inactive”.

Turning to `CCOC(=O)c1sc(/N=C/C2=C(O)CC(C)(C)CC2=O)c(C(=O)OCC)c1C`, the Potency was 11.2 µM (active). The same measure, in the same setting: then `CC(C)N(C(=O)c1ccc(-c2ccccc2F)cc1)C(C)C`, with “inactive”. Regarding `O=c1[nH]n(-c2ccc([N+](=O)[O-])cc2)c(=O)c2ccccc12`, the Potency result is “inactive”. Regarding `COc1ccc(/C=C(\C#N)C(=O)NCCCn2ccnc2)cc1`, the Potency result was “inactive”. For the molecule `CSc1nc(-c2ccco2)nn1C(=O)CCc1ccccc1`, the Potency result is “inactive”. As for `Cc1ccc(C(=O)N/C(=C/c2cccs2)C(=O)N2CCCCC2)cc1`, the Potency entry was “inactive”. `Cc1cccc(CNc2cc(-c3ccccc3Cl)ncn2)c1`: the Potency result was “inactive”.

Take `CCC1(C(=O)c2ccccc2)C(c2cccc([N+](=O)[O-])c2)C1(C(=O)OC)C(=O)OC` (configuration not stated): the Potency result is “inactive”. As to `COCCn1c(C)cc(C(=O)CSc2ncnc3sc4c(c23)CCC4)c1C`, the Potency entry was “inactive”.

Turning to `O=C1COc2ccc(C(=O)COC(=O)C3CC(O)CN3S(=O)(=O)c3ccc(Cl)cc3)cc2N1` (configuration not stated), the Potency was 5.01 µM (active). In the case of `Fc1ccc(Cn2nnnc2C(c2cccs2)N2CCCCCC2)cc1` (configuration not stated), the Potency is 7.94 µM (active). `CCn1c(O)c(N=NC2=NC(=O)CS2)c2cc(C)ccc21`: the Potency was 14.1 µM (active). On the same count and under the same terms, then `Cc1cc(C)c(C2C3=C(Nc4c2c(C)nn4-c2ccccn2)c2ccccc2C3=O)c(C)c1` (configuration not stated), with “inactive”; and `Cc1ccc(Cc2cnc(NC(=O)/C(C#N)=C/c3ccc(-c4cccc([N+](=O)[O-])c4)o3)s2)cc1`, with “inactive”. Same read-out and setting: then `CCOc1ccc(S(=O)(=O)NCC2CCCO2)cc1` (configuration not stated), with “inactive”; and `COc1ccc(/C=N/NC(=O)c2cccc(C(F)(F)F)c2)cc1`, with “inactive”.

In the case of `CCN1C(=O)N[C@@H](c2ccccc2)[C@H](C(C)=O)[C@H]1C`, the activity, negative = inhibition is 7.43% [at 13.5 µM].

In the case of `Cc1cccnc1NC(=O)CSc1nnc(COc2ccc(C(C)C)cc2)n1C`, the Potency result is “inactive”. For `CCOC(=O)/C=C/C(=O)OCC(=O)NC(c1ccccc1)c1ccccc1`, the Potency entry is “inactive”. In the case of `COc1ccc(/C=N/NC(=O)Nc2ccc3nsnc3c2)c(OC)c1`, the Potency result is “inactive”. The same measure, in the same setting: then `N/C(=N\OC(=O)c1ccc([N+](=O)[O-])cc1)c1ccccn1`, with “inactive”; and `CCOC(=O)c1ccc(NC(=O)CSc2nnc(COc3ccccc3OC)n2C)cc1`, with “inactive”; and `Cc1noc(C)c1/C=N/Nc1ccc2ccccc2n1`, with “inactive”.

Take `CCCCOc1ccc(C(=O)N/C(=C/C=C/c2ccccc2)C(=O)N2CCOCC2)cc1`: the Potency was 25.1 µM (active).

The values are drawn from PubChem BioAssay AID1030 (National Center for Advancing Translational Sciences (NCATS), 2008).
